This note sets out measurements from PubChem BioAssay (Tox21).

Values joined by “and” are separate entries in the source; they are usually repeats but may differ in a detail not shown here. Equal values may be shown once. Records with an inconclusive call do not appear. Active and inactive are the calls of the source. Unless noted, calls follow the shape of the full dose curve.

Assay [1] can be described thus: Nuclear factor erythroid 2-related factor 2/antioxidant responsive element (Nrf2/ARE) small molecule agonists: luciferase reporter gene qHTS assay in human keratinocytes (AID 1919969). Also: nearly all actives have a fitted effect of over 35% in size. Also: potency is read from the fitted curve at half-maximal effect. A general note: A reporter such as luciferase makes a cellular process visible.
The target in assay [2] is KiSS-1 receptor (Homo sapiens) (UniProt Q969F8). The experiment in a line: Human kisspeptin (KISS1R) small molecule agonists, calcium flux assay in KISS1R-HEK293 cells (AID 1920064; active = well fitted activation curve with a large enough effect in the repeat runs). Summed up: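 Calcium flux read-out: kinetic fluorescence at Ex/Em=480/540, 1 s intervals over 3 min, after pin-tool compound addition to dye-loaded KISS1R-HEK293 cells. Fifteen concentrations, triplicates.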

The nature of assay [3]: G protein-coupled receptor (GPCR) small molecule agonists, calcium flux assay: HEK293 wild type cell line counter screen (AID 1920065). The method, boiled down: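 Agonist mode; 18 h seeding at 37 C, 1 h dye load at 37 C; compounds pinned from DMSO, ATP as positive control; kinetic fluorescence 480/540 nm, 3 min, 1 s reads; 15 concentrations, triplicate.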
Assay [4] in a line: p53 small molecule agonists, cell-based qHTS assay with human liver microsomes (AID 1963577).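 Also: p53 response element beta-lactamase reporter cells with liver microsomes plus NADPH.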 Summed up:
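With metabolic activation: human liver microsomes (0.5 mg/mL final) plus NADPH (0.5 mg/mL final) added alongside compounds to p53RE-bla cells; 16 h 37 C exposure; beta-lactamase read by LiveBLAzer fluorescence.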
In general terms: Quantitative high-throughput screening tests each substance at several concentrations.

The nature of assay [5]: p53 small molecule agonists, cell-based qHTS assay with rat liver microsomes (AID 1963578). Summed up:
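Metabolic activation by rat liver microsomes and NADPH, each 0.5 mg/mL final, added right after compounds to p53RE-bla reporter cells (4,000/well, plated 5 h earlier). 16 h at 37 C, then LiveBLAzer substrate for 2 h at room temperature in the dark; fluorescence read-out.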

The nature of assay [6]: p53 small molecule agonists, cell-based qHTS assay with human liver microsomes: qHTS cell viability counter screen (AID 1963579). Also: nearly all actives have a fitted effect of over 45% in size. Summed up:
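Metabolic activation used human liver microsomes and NADPH, both 0.5 mg/mL final, over 16 hours at 37 C on p53RE-bla cells (4,000/well). Cytotoxicity measured by CellTiter-Glo luminescence, 30 min at room temperature.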

A short description of assay [7]: p53 small molecule agonists, cell-based qHTS assay: qHTS cell viability counter screen (AID 1963581). Also: nearly all actives have a fitted effect of over 45% in size. The method, boiled down:
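Cytotoxicity read-out: ATP-based luminescence (CellTiter-Glo, 30 min RT) measured in the same wells as the p53 reporter assay, HCT-116 p53RE-bla cells, 16 h compound exposure at 37 C.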

The nature of assay [8]: p53 small molecule agonists, cell-based qHTS assay (AID 1963582; active = well fitted activation curve with a large enough effect in the signal ratio in the repeat runs, not every such curve was filed as active; the % refers to the signal ratio). Summed up: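 Fluorescence intensity read-out of a beta-lactamase reporter under a p53 response element. Cells were exposed to DMSO-dissolved compounds for 16 h at 37 C, then developed with FRET substrate for 2 h at RT.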
In assay [9] the target is 5-hydroxytryptamine receptor 2A (Homo sapiens) (UniProt P28223). The experiment in a line: 5-hydroxytryptamine receptor 2A (HTR2A) small molecule antagonists, cell-based qHTS assay (AID 1963586). Also: nearly all actives have a fitted effect of over 45% in size. Summed up: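 CHO cells stably expressing human HTR2A were plated for 18 h at 37 C, then loaded with calcium dye for 1 h. Compounds were preincubated 5 min at room temperature before DOI (4 nM solution) was added. Kinetic fluorescence was read for 3 min.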

The target is the same in assay [10]. Kind of assay: 5-hydroxytryptamine receptor 2A (HTR2A) small molecule agonists, cell-based qHTS assay (AID 1963587). Also: nearly all actives have a fitted effect of over 30% in size. Also: potency is read from the fitted curve at half-maximal effect. The method, boiled down: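 HTR2A-CHO cells, plated 18 h at 37 C/5% CO2, dye-loaded 1 h at 37 C; compounds in DMSO added by pin tool (agonist mode). Intracellular calcium flux read as kinetic fluorescence on FDSS over 2 min at 1 s intervals.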
Assay [11] has as its target Muscarinic acetylcholine receptor M1 (Homo sapiens) (UniProt P11229). The experiment in a line: Cholinergic receptor muscarinic 1 (CHRM1) small molecule antagonists, cell-based qHTS assay (AID 1963588). Also: nearly all actives have a fitted effect of over 40% in size. Summed up:
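Compounds were tested at 15 concentrations in three independent runs. Dye-loaded CHRM1-CHO cells were exposed 5 min at room temperature before stimulation by acetylcholine added at 50nM. Intracellular calcium was read kinetically on FDSS for 3 min.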

The target is the same in assay [12]. Kind of assay: Cholinergic receptor muscarinic 1 (CHRM1) small molecule agonists, cell-based qHTS assay (AID 1963589). Also: nearly all actives have a fitted effect of over 35% in size. The method, boiled down:
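Calcium flux read-out: kinetic fluorescence at 1 sec intervals after pin-tool compound addition to dye-loaded CHRM1-CHO cells (human M1). Agonist mode; 15 concentrations tested in triplicate independent runs.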

Assay [13] is described as follows: cAMP Responsive Elements (CRE) small molecule agonists, cell-based qHTS assay (AID 1963590). The method, boiled down: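 Beta-lactamase reporter readout: LiveBLAzer B/G FRET substrate, 2 h at room temperature, added after 3 h compound treatment of CRE-bla HEK 293T cells at 37 C/5% CO2.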
Assay [14] in a line: cAMP Responsive Elements (CRE) small molecule antagonists, cell-based qHTS assay (AID 1963591; active = well fitted inhibition curve with a large enough effect in the signal ratio in the repeat runs, not every such curve was filed as active; the % refers to the signal ratio). Summed up:
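HEK293T CRE-bla; 18 h preincubation; compound pin-transfer; NKH477 0.25 uM final, 3 h, 37 C; LiveBLAzer FRET substrate 2 h RT.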

The target of assay [15] is Beta-2 adrenergic receptor (Homo sapiens) (UniProt P07550). The experiment in a line: Adrenergic beta2 receptor (ADRB2) small molecule antagonists, cell-based qHTS assay (AID 1963592). Also: series mostly up to about 92 µM; nearly all actives have a fitted effect of over 50% in size. Summed up: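 Assay format: CHO-ADRB2 cells, 18-20hr seeding at 37C/5% CO2, then compound plus 1nM isoproterenol agonist mix for 0.5hr RT. Homogeneous time-resolved fluorescence cAMP detection after 1hr, expressed as 665/615 nm ratio.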

Assay [16] shares this target. The experiment in a line: Adrenergic beta2 receptor (ADRB2) small molecule agonists, cell-based qHTS assay (AID 1963593).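 Also: CHO cells stably overexpressing human ADRB2.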 Summed up: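 CHO cells stably over-expressing ADRB2 were plated overnight at 37C, then dosed with compounds plus a stimulation mix containing 100uM IBMX and 25uM Ro-20-1724 for 0.5hr at room temperature. cAMP was measured by HTRF competition, 1hr.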

In assay [17] the target is D(2) dopamine receptor (Homo sapiens) (UniProt P14416). The experiment in a line: Dopamine D2 receptor (DRD2) small molecule agonists, cell-based qHTS assay (AID 1963594). Also: nearly all actives have a fitted effect of over 35% in size. Summed up:
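HEK293 cells stably expressing DRD2 were cultured 24 h at 37 C, then given Ro20-1724 (0.1 mM final) and compounds for 10 min at room temperature. NKH477 (200nM) was then added for 30 min. cAMP was read by HTRF.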

For assay [18] the target is unchanged. The experiment in a line: Dopamine D2 receptor (DRD2) small molecule antagonists, cell-based qHTS assay (AID 1963595; active = well fitted inhibition curve with a large enough effect in the signal ratio in the repeat runs, with a control signal flat; the % refers to the signal ratio). Summed up:
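Cells were plated and grown for 24 h at 37 °C. Ro20-1724 (0.1 mM final) went in first, then compound for 10 min. NKH477 (200 nM) with quinpirole (12 nM) followed for 30 min at RT, then HTRF detection reagents for 1 h.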

A short description of assay [19]: p53 small molecule agonists, cell-based qHTS assay with rat liver microsomes: qHTS cell viability counter screen (AID 1963580). Also: nearly all actives have a fitted effect of over 45% in size. The method, boiled down: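 Luminescent ATP readout (CellTiter-Glo, 30 min at room temperature) reports viability of p53RE-bla HCT-116 cells after 16 h at 37 C with test compounds under metabolic activation by rat liver microsomes and NADPH at 0.5 mg/mL final each.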

Assay [20] deals with Gonadotropin-releasing hormone receptor (Homo sapiens) (UniProt P30968). The experiment in a line: Human gonadotropin-releasing hormone receptor (GnRHR) small molecule agonists, calcium flux assay in GnRHR-HEK293 cells (AID 1920063). Also: nearly all actives have a fitted effect of over 35% in size. The method, boiled down: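 Calcium-dye fluorescence, Ex/Em=480/540, recorded every 1 sec over 3 min after compound addition to GnRHR-HEK293 cells. Cells had been seeded 18 hours earlier and dye-loaded for 1 hour at 37 C. Fifteen concentrations, triplicates.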
On the technique in general: Calcium assays in cells follow changes in intracellular calcium, usually with a dye or a luminescent sensor.

Sequence of KiSS-1 receptor (Homo sapiens) (Q969F8 whole entry, looked up): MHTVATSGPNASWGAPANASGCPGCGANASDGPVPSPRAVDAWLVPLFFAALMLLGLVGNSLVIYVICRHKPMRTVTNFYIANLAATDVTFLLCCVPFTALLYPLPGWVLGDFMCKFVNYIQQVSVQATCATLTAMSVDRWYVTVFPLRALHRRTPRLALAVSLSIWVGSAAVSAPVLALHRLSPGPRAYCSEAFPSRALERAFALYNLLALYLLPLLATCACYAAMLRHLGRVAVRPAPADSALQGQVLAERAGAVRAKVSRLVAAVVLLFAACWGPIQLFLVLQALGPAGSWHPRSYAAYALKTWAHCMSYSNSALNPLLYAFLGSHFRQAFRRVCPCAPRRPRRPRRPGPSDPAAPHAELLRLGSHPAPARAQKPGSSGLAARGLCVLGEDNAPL
Sequence of Beta-2 adrenergic receptor (Homo sapiens) (P07550 whole entry, looked up): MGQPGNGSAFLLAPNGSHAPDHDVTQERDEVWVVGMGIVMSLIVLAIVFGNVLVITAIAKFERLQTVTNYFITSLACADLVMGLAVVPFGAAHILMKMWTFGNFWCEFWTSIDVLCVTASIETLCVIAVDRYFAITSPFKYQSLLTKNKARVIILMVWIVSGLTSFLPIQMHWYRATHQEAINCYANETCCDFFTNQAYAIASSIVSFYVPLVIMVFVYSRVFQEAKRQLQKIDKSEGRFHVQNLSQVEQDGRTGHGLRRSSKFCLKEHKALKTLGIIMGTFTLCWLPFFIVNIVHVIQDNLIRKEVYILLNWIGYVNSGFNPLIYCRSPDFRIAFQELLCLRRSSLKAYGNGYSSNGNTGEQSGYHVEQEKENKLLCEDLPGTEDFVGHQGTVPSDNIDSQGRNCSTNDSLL
Sequence of 5-hydroxytryptamine receptor 2A (Homo sapiens) (P28223 whole entry, looked up): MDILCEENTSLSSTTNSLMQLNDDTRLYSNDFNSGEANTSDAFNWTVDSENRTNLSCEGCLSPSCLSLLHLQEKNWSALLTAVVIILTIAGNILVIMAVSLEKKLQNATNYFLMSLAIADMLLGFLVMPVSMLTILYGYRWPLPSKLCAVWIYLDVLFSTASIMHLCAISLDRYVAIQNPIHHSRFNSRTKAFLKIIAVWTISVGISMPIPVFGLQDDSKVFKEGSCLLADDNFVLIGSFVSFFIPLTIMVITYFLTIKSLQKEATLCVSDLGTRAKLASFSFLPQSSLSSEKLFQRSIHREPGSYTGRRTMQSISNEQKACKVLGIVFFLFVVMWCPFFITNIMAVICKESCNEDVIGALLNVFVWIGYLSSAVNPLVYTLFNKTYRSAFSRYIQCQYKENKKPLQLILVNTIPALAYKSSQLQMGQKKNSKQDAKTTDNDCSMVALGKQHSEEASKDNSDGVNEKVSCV
Sequence of D(2) dopamine receptor (Homo sapiens) (P14416 whole entry, looked up): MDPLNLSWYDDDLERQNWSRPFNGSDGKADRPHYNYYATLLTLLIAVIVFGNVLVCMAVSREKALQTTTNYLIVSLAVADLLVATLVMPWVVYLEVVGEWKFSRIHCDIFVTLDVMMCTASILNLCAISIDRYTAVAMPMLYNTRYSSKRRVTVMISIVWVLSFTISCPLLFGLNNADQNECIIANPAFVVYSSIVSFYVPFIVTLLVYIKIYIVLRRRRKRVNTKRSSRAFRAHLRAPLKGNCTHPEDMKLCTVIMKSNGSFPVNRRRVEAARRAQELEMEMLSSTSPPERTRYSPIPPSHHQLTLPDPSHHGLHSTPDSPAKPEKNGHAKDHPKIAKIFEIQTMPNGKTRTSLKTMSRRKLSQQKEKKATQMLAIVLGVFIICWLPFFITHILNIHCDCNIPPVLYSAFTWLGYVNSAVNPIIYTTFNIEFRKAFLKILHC
Sequence of Muscarinic acetylcholine receptor M1 (Homo sapiens) (P11229 whole entry, looked up): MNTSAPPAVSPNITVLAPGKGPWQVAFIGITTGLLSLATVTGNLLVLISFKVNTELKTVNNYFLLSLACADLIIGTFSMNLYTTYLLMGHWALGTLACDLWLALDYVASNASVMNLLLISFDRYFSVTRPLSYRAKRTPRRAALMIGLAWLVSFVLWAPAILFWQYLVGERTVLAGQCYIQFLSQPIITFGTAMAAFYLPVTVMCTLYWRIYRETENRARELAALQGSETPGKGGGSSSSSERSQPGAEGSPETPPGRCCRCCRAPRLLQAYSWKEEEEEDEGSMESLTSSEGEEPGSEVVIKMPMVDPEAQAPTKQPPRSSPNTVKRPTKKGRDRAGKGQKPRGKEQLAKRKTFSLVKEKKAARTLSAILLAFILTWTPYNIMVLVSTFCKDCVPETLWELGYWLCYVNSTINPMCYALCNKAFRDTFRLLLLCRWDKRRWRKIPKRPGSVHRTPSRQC
Sequence of Gonadotropin-releasing hormone receptor (Homo sapiens) (P30968 whole entry, looked up): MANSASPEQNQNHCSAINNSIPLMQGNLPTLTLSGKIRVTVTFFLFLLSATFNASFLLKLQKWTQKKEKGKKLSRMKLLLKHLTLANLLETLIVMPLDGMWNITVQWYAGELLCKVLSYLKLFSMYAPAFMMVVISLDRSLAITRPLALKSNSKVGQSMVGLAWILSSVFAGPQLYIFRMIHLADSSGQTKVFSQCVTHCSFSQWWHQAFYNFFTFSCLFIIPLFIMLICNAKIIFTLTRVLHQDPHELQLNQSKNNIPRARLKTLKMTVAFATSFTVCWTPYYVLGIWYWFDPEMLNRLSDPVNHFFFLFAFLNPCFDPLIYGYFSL

Turning to `O=C(Cl)CCl`, the Potency result in assay [1], in assay [2], in [3], in assay [4], in [5] and in [6] was “inactive” in each case. For the same compound, the Potency entry in assay [7], in assay [8], in [9], in assay [10], in [11] and in [12] was “inactive” each time. For the same compound, the Potency entry in assay [13], in assay [14], in [15], in assay [16], in [17] and in assay [18] was “inactive” in each case.

In the case of `Nc1ccc(Cl)cc1N`, the Potency in assay [1] was 31.9 µM (active) and 19.3 µM (active); in [10], 20.3 µM (active) and 6.16 µM (active). Besides, the Potency result in assay [2], in assay [3], in assay [5], in [6], in assay [19] and in [7] was “inactive” each time. Besides, the Potency entry in [9], in assay [11], in assay [12], in [14], in assay [15] and in [16] was “inactive” throughout. In addition, the Potency entry in assay [17] and in [18] was “inactive” in each case.

Take `COc1ccc(CO)cc1`: the Potency entry in assay [20], in assay [2], in [3], in [4], in [5] and in [6] was “inactive” throughout. Also, the Potency result in assay [19], in assay [7], in assay [8], in [9], in [10] and in assay [11] was “inactive” in each case. Besides, the Potency entry in assay [12], in assay [13], in assay [14], in assay [15], in assay [16] and in assay [17] was “inactive” in each case. Further, the Potency entry in [18] is “inactive”.

Consider `Cn1c(N)nc2c3cccnc3ccc21`, for which the Potency entry in [1], in assay [20], in [2], in assay [3], in [6] and in assay [19] was “inactive” each time. Also, the Potency entry in assay [7], in [8], in assay [9], in [10], in assay [11] and in assay [12] was “inactive” throughout. Moreover, the Potency result in [13], in assay [14], in assay [15], in assay [16], in assay [17] and in assay [18] was “inactive” in each case.

In the case of `COc1ccccc1N`, the Potency entry in assay [20], in assay [2], in assay [3], in assay [6], in [19] and in assay [7] was “inactive” each time. For the same compound, the Potency result in [13], in assay [14], in [15], in [16], in [17] and in [18] was “inactive” throughout.
